High-throughput results (PubChem)
Only some compounds are listed: those with a hit (about 21% of all), similar ones and a draw of the others.
Pf growth 96h – inhibits malaria parasite growth, 96 h; P. falciparum luciferase reporter growth, 96 h; Potency, µM (top dose mostly 28.7 µM), actives largely listed as inhibitors; 6.9% of 320,000 active; AID 504834
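Plates of compound plus infected erythrocytes (2% hematocrit, 0.05% parasitemia final) incubate 96 hours, 37 C, 5% CO2. Detection reagent added; reduced luminescence from the parasites' luciferase reporter flags inhibition.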
AMA1-RON2 inh – disrupts binding of P. falciparum AMA1 to RON2; AlphaScreen AMA1-biotinylated RON2 peptide binding; 0.2% of 360,000 active; Potency, µM (doses to about 58.2 µM), actives largely listed as inhibitors; AID 720542; further: nearly all actives have a fitted effect of over 45% in size
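AMA1 (3D7) with his tag at 25 nM final met compounds first, then biotinylated RON2 peptide at 25 nM; detection used donor plus acceptor beads, 10 µg/mL apiece, read by AlphaScreen after 30 min at room temperature.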
Pf growth 48h – P. falciparum growth inhibition at 48 hours (one generation); P. falciparum luciferase growth in erythrocytes, 48 h; Potency, µM (titrated, usually from 28.7 µM), hits mostly inhibitors; 5.9% of 310,000 active
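Erythrocytes infected with P. falciparum carrying an integrated firefly luciferase reporter (2% hematocrit, 0.1% parasitemia final) were exposed to compounds in RPMI 1640 with 0.5% Albumax at 37 C, 5% CO2. Growth inhibition was scored as reduced luminescence.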
CHX counter – counter-screen hit for Shiga toxin inhibitors, cycloheximide | 12% of 300,000 active | cell reporter, cycloheximide protein synthesis inhibition counterscreen | max response, % | AID 2314; in the data active means max response mostly above about 13%, no sharp cut-off; inactive means mostly below about 14%; further: read at 38.3 µM for the half of the compounds with a filed dose
Shiga inhibitor – inhibitors of Shiga toxin in Vero cells; AID 2315; Vero cells, Shiga toxin protein synthesis inhibition reporter; inhibition, % at 38.7 µM; 9.2% of 290,000 active; in the data active means inhibition mostly above about 28%, no sharp cut-off; inactive means mostly below about 43%
HCV inhibitor – HCV inhibition | Huh7.5.1 HCVcc-Cre infection, luciferase reporter, 44 h | Potency, µM (top dose mostly 41.8 µM), usual class: inhibitors | 3.4% of 340,000 active
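After 44 h co-culture of compound, cells and HCVcc-Cre (~0.5 moi), substrate is added for 15 min at room temperature and luciferase measured over 15 sec. Cells were seeded at 1,000/well and pre-cultured 4 h.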
Hits are given with their value; 0 = inactive; ? = inconclusive; - = no result given; + = active, no number; [ ] = remark or other dose. Unless noted, the call rests on the fitted dose curve; in most records, active means well fitted curve in the direction sought with a large enough effect; inconclusive means small, poorly fitted or top-dose-only effect, or another doubt; inactive means no such curve, though single readings can be large; an effect the other way counts as inactive or inconclusive.

SMILES	Pf growth 96h	AMA1-RON2 inh	Pf growth 48h	CHX counter	Shiga inhibitor	HCV inhibitor
Cc1ccccc1NC(=O)N1CCCC(c2nc(-c3ccc(C(C)C)cc3)no2)C1 (stereo not drawn)	0	0	0	26	0	13µM
CO[C@]1(C)C[C@H]2O[C@]1(C)n1c3ccccc3c3c4c(c5c6ccccc6n2c5c31)C(=O)N(C)C4	-	-	-	0	0	-
Cc1ccccc1CN1CCN(S(=O)(=O)c2ccc(Cl)s2)CC1	13µM	0	0	0	0	-
CCOC(=O)c1cc2c(=O)n3cccc(C)c3nc2n(Cc2ccco2)c1=NC(=O)c1cccnc1	?	0	?	0	32.8	?
COc1ccc(/C=C2\SC(=O)N(CCCC(=O)Nc3cc(Cl)ccc3C(=O)O)C2=O)cc1	-	0	-	-	-	0
CC[N+](C)(CC)CCC(c1ccccc1)C1CCCCC1 (stereo not drawn)	?	0	6.6µM	0	0	0
CC1(C)Cc2c(sc3nc(-c4cccs4)n(N)c(=O)c23)CO1	-	0	0	36	0	-
CCN(CC)c1ccc(-c2sc(Nc3ccccc3)n[n+]2-c2ccc(F)cc2)cc1	9.28µM	0	0	18.2	25.9	0
CCCC(=O)NC(c1ccc2c(c1)OCO2)c1cc(Cl)c2cccnc2c1O (stereo not drawn)	0	0	?	0	0	1.12µM
Cc1ccc2c(c1)c1ccc3c(c1n2C)C(=O)C=CC3=O	?	0	?	0	0	11µM
Cn1cnnc1SCc1ccc(C(=O)N=Nc2c(O)n(Cc3ccc(Cl)cc3)c3ccccc23)cc1	3.7µM	0	2.33µM	0	0	10µM
CCOc1cccc(N(C(=O)C2COc3ccccc3O2)C(C(=O)NC2CCCCC2)c2ccc(O)cc2)c1 (stereo not drawn)	0	0	13µM	0	0	0
COC(=O)c1c(C)cc(C)c2c1CC(C)(C)C2=O	?	0	0	0	0	0
CCSc1ccc(-c2cccc([N+](=O)[O-])c2)nn1	0	0	0	53	+	0
COc1ccc(OC)c(/C=N/N=C(\N)c2nonc2N)c1	0	0	0	38	59	?
CCN(CC)c1ccc(NC(=O)OC)cc1	-	0	0	0	0	0
CCOC(=O)C1CCN(C(=O)c2cc3c(ccc4ccccc43)o2)CC1	0	0	0	59.4	120.8	?
CCN(CC)c1ccc(/C=N/NC(=S)NCc2ccco2)cc1	?	0[2.32 µM]	?	0	0	?
COc1cc2c(c(O)c1OC)-c1c(cc(OC)c(OC)c1OC)C[C@@H](C)[C@@H](C)C2	?	0	13µM	0	0	0
COc1ncccc1-c1nnn(-c2ccc(Cl)nc2)n1	0	0	0	20	0	0
COc1cc(/C=N/NC(=O)c2nnn(-c3nonc3N)c2-c2cccs2)ccc1O	0	0	0	0	0	0
COc1ccc(C#Cc2cccc(-c3nc(C(=O)NCc4ccc(Oc5ccccc5)cc4)cc4c3[C@@H](CCO)N(S(=O)C(C)(C)C)C4)c2)cc1OC (stereo partly drawn)	-	0	-	-	-	-
COc1ccc(CC(=O)Nc2cc(S(=O)(=O)N3CCCCC3)ccc2C)cc1	?	0	?	-	-	?
Clc1ccc(-n2nnc(-c3cccnc3Cl)n2)cn1	0	0	0	35	50	0
Cc1c(C(=O)N2CCc3ccccc3C2)oc2ccccc12	0	0	0	39	74	?
SMILES	Pf growth 96h	AMA1-RON2 inh	Pf growth 48h	CHX counter	Shiga inhibitor	HCV inhibitor
O=c1oc2ccccc2cc1-c1ccccc1	0	0	0	30	0	0
CCOCC(O)COc1ccc(NC(=O)CC[S+](C)C)cc1 (stereo not drawn)	0	-	0	-	-	-
O=C(Nc1ccccc1)c1ccccc1OCC(O)CN1C(=O)c2ccccc2S1(=O)=O (stereo not drawn)	0	0	0	0	0	0
N#Cc1nc(-c2ccc(F)cc2)oc1N1CCCCC1	0	0	0[0.00184 µM]	0	0	0
O=C(Nc1cnc2sccn2c1=O)c1ccc(Cl)cc1Cl	-	0	0	38	120	0
CC(C)c1cc(Cn2c3ccccc3c(=O)n2C(C)Cn2cc(-c3ccccc3)nn2)on1 (stereo not drawn)	-	0	-	-	-	-
COc1ccc(/C=C/C(=O)Nc2cccc(S(=O)(=O)N3CCOCC3)c2)cc1OC	?	0	0	-	-	?
COc1ccc(Cc2c(-c3ccccc3)nc3c4ccccc4ccn23)c(C)c1	-	0	-	-	-	-
COc1ccccc1N(CC(=O)N1CCN(Cc2ccccc2)CC1)S(=O)(=O)c1ccccc1	-	0	-	-	-	-
O=C(COc1ccc(F)cc1Cl)Nc1cc(S(=O)(=O)N2CCOCC2)ccc1N1CCCCC1	2.08µM	0	4.15µM	0	0	?
CCC1CCC(NC(=O)Nc2cccc(OC)c2)CC1 (stereo not drawn)	0	0	0	52	64	0
COc1ccc(C(CNC(=O)CSc2ccc(Br)cc2C)N2CCOCC2)cc1 (stereo not drawn)	?	0	?	-	-	0
COc1ccccc1NC=C1C(=O)OC2(CCCCC2)OC1=O	0	0	0	30.7	0	0
Cc1ccc(-c2nn(-c3ccccc3)cc2C(=O)Nc2cccc(S(=O)(=O)NC3=NCCC3)c2)cc1	-	0	-	-	-	-
COC(=O)[C@]12CCCCC=C1N(Cc1ccc(Cl)cc1Cl)C(=O)[C@H](CC(=O)NCCCCc1ccccc1)C2	-	0	-	-	-	-
COc1cc(/C=N/Nc2nn3cnnc3c3ccccc23)ccc1O	?	0	?	0	0	0
C=CCN1c2ccccc2[C@]23C[C@@H](C(=O)OC)N(C(=O)c4cccs4)C2=NC(C(=O)OC)=C(C(=O)OC)[C@H]13	?	0	0	0	0	0
COc1ccc(S(=O)(=O)N2CCC(C(=O)NN3CCCCC3)CC2)cc1OC	0	0	?	-	-	0
S=C(NCCc1ccncc1)Nc1ccccc1	?	0	0	0	0	0
Cc1cc(OCC(=O)N(C)C)c2c(-c3ccccc3)cc(=O)oc2c1	10µM	0	-	0	0	0
O=c1cc(-c2ccccc2)oc2ccc(Br)cc12	-	0	-	-	-	0
Cc1ccc(S(=O)(=O)N2CCN(C(=O)COC(=O)COc3cccc(C(F)(F)F)c3)CC2)c(C)c1	-	0	-	-	-	0
O=C(CCNC(=O)c1ccc(Br)cc1)NC1CCCc2ccccc21 (stereo not drawn)	0	0	?	-	-	0
Cc1nc2cc(CO)ccc2n1C	9.28µM	0	0	0	0	0
COc1cc(/C=N/n2cnnc2)ccc1OCc1ccccc1	0	0	0	22	0	0
O=C(CCNC(=O)c1ccccc1)N/N=C/c1ccc([N+](=O)[O-])cc1	?	0	0	0	0	0
Cc1cc(C)n(-c2nc3c(c(=O)[nH]c(=O)n3C)n2Cc2ccc(F)cc2)n1	0	0	0	0	0	0
